Only a sample is shown.
aSyn 5UTR act: Activators via SNCA 5'UTR binding, MLPCN; alpha-synuclein 5'UTR reporter, activators screen; hit rate 7.1% among 300,000; activity score, % (tested at 7.5 µM), hits read low; in the data active means activity score below about -60%
An asterisk follows results filed as active.

SMILES	aSyn 5UTR act
CCc1ccc(S(=O)(=O)Nc2ccc(-c3nc4cccnc4s3)cc2)s1	-98*
CCCn1cnc2cc(NCc3cccc(OC)c3)ccc21	-141*
Cc1c(Cl)ccc2c(C(=O)NC(C)c3ccncc3)cc(-c3ccncc3)nc12 (stereo unspecified)	-67*
COc1ccc(C(CC(=O)Nc2nccs2)n2cccc2)cc1 (stereo unspecified)	-168*
O=C(Nc1ccccc1OC(F)F)c1cc2c(s1)CCC2	-161*
CCOc1ccc(OCCn2nnc3ccccc3c2=O)cc1	-121*
O=C(NNC(=S)Nc1ccc(Br)cc1)c1ccccc1	-107*
Clc1ccc(-n2nnc(-c3ncc[nH]3)n2)cc1Cl	-171*
Nc1c(-c2ccccc2)cnn1-c1cccc(C(F)(F)F)c1	-205*
Cc1ccc(C2NC(=O)c3c(sc4c3CCN(C)C4)N2)s1 (stereo unspecified)	-72*
O=C(NCC(=O)N1CCN(c2ncccn2)CC1)c1cccs1	-66*
O=c1[nH]c(SCc2ccc(Cl)cc2)nc2[nH]ncc12	-70*
Cc1ccc(SCc2ccc(C(=O)Nc3nccs3)o2)cc1	-79*
Cc1ccc2nc(COc3ccc(Cl)cc3)cc(=O)n2c1	-109*
CCOc1ccc(NC(=O)c2[nH]c(C)c(C(C)=O)c2C)cc1	-76*
COc1ccc(N2C(=O)C(=O)/C(=C(/O)c3ccc(C)cc3)C2c2cccnc2)cc1 (stereo unspecified)	-62*
CCOc1ccc(NCC(=O)N/N=C/C=C/c2ccccc2)cc1	-84*
CC(=O)Nc1ccc(NC(=S)NC(=O)/C=C/c2ccc(Cl)cc2)cc1	-75*
Cc1ccc(NC(=O)CCn2nnc3ccccc32)cc1	-84*
COc1ccccc1/C=N/Nc1nncc2ccccc12	-132*
Cc1ccc(NC(=O)CNC(=O)c2ccco2)cc1	-120*
O=c1[nH]c2ccccc2nc1/C=C/c1ccc(O)cc1	-214*
Cc1cc(C(=O)N/N=C/c2ccc3c(c2)OCO3)c(C)o1	-105*
CC(C)(C)c1ccc(-c2noc(-c3ccc4c(c3)CCO4)n2)cc1	-157*
O=C(Nc1ccc(NC(=O)c2cccs2)c(Cl)c1)c1ccco1	-123*
SMILES	aSyn 5UTR act
O=[N+]([O-])c1ccc(N2CCc3ccccc3C2)cc1	-117*
CCOc1ccc(/C=C/C(=O)c2c(O)cc(C)oc2=O)cc1	-182*
Cn1cccc1/C=N/NC(=O)c1sc2ccccc2c1Cl	-80*
CCOC(=O)c1cnc(SCCc2ccccc2)nc1N	-102*
Cc1ccnc(N(C(=O)c2cccs2)C(=O)c2cccs2)c1	-157*
COc1ccc(CNC(=O)Cc2cccs2)cc1	-70*
Cc1cccc(NC(=O)Nc2ccc(C)cc2Br)c1	-79*
Cc1ccc2cc(CN(CC3CCCO3)S(=O)(=O)c3ccc4c(c3)OCCO4)c(=O)[nH]c2c1C (stereo unspecified)	-108*
O=c1[nH]cnc2sc(-c3ccccc3)cc12	-86*
COc1ccc(C(=O)O/N=C(\N)c2ccc(OC)c(OC)c2)cc1	-139*
O=C(Nc1cccc(Br)c1)c1ccc(OC2CSC2)cc1	-198*
C/C(=N\NC(=O)c1ccccc1O)c1ccc(Br)s1	-162*
CCN(CC)S(=O)(=O)c1ccc2oc(Nc3ccccc3)nc2c1	-129*
C#CCn1cccc(C(=O)Nc2ccc(OC)cc2)c1=O	-63*
c1ccc(NCC2OCc3ccccc3CO2)cc1	-147*
O=[N+]([O-])c1nn(-c2ccc3c(c2)OCCO3)n(O)c1=NC1CCCC1	-108*
COc1ccc(-c2ccc(C(=O)C3CC3)cc2)cc1	-107*
CN=Cc1cc(-c2ccccc2)sc1O	-100*
Clc1cccc(/C=N\Nc2nccs2)c1	-168*
O=C1Nc2cc(Cl)c(Cl)cc2N(O)N1c1ccc(Cl)cc1	-149*
CC(C)NC(=O)c1nc2ccccc2s1	-84*
C/C(=C\C(=O)c1ccc(Br)cc1)Nc1cccc(Cl)c1	-80*
c1cnc2ccc(-c3ccc4ncccc4c3)cc2c1	-84*
CCOc1ccc(-c2cc(CCCC(=O)NCCc3ccccc3)no2)cc1	62
COc1ccc(C(=O)n2c(N)nc3ccccc32)cc1OC	-177*
SMILES	aSyn 5UTR act
O=C(O)c1cc(S(=O)(=O)Nc2ccc3c(c2)OCCO3)c(Cl)cc1Cl	-82*
COc1ccccc1NC(=O)c1cnc(Nc2ccccc2OC)c2ccccc12	101
CCOC(=O)C1=C(c2ccccc2)OC(N)=C(C#N)C1C(C)C (stereo unspecified)	-103*
O=C(Oc1ccc2ccc(OC(=O)N3CCCCCC3)cc2c1)N1CCCCCC1	-81*
O=C(Nc1ccc(-c2cn3ccsc3n2)cc1)C1CC1	-159*
O=C(Nc1ccc(-c2noc(COc3ccccc3Cl)n2)cc1)c1ccco1	-140*
CC(C)c1ccc2c(c1)C(N1CCNCC1)Cc1ccc(F)cc1S2 (stereo unspecified)	75
CCCCOc1ncnc2c1[nH]c1ccc(F)cc12	-118*
Cc1cc(C)c2c(NC(=O)CCl)nn(C)c2n1	-65*
CC[n+]1c(/C=C/Nc2ccccc2)sc2ccccc21	-83*
COc1cccc(NC(=O)COc2ccccc2C(N)=O)c1	-75*
Cc1cc(C)nc(Nc2nc(=O)c3ccccc3s2)n1	-134*
CCOC(=O)N/N=C/c1c(C)nn(-c2ccccc2Cl)c1Cl	-91*
O=C(Nc1ccc2nc(-c3ccco3)[nH]c2c1)c1ccco1	-118*
O=C(/C=C/c1ccccc1Cl)Nc1cccnc1	-150*
CC1CCCCN1C(=O)CSc1nnc(-c2ccccc2O)o1 (stereo unspecified)	-84*
CC(=O)c1sc(NC(=O)C2COc3ccccc3O2)nc1C (stereo unspecified)	62
O=C(Nc1cccc(Cl)c1)c1cnc[nH]1	-87*
COc1ccc(-c2nnc(-c3ccc(F)cc3)o2)cc1	-152*
c1ccc(CCNCC2COc3ccccc3O2)cc1 (stereo unspecified)	-64*
CC(C)Cc1cc(C(=O)Nc2ccc(Br)cc2)no1	-137*
O=C(c1cc(-c2ccc3c(c2)OCO3)on1)N1CCN(c2ccccc2)CC1	-245*
NS(=O)(=O)c1ccc(N/C=C\C(=O)c2cccc3ccccc23)cc1	-65*
CCOCC(=O)Nc1c(C(=O)Nc2ccc(OC)cc2OC)oc2ccccc12	-82*
COc1ccc(-c2noc(N(C)CC(=O)Nc3cccc(C(F)(F)F)c3)n2)cc1	-76*
SMILES	aSyn 5UTR act
CN(C(=O)c1ccc2c(Cl)c3c(nc2c1)CCC3)c1ccccc1	-223*
Cc1cc(C(=O)Nc2sc3c(c2C#N)CCCCC3)cs1	-94*
COC(=O)c1c(NC(=O)CN2CCOCC2)sc2c1CCC(C)C2 (stereo unspecified)	-123*
COc1ccccc1Nc1nc(-c2cccs2)cs1	-254*
Cc1ccc(Oc2ccc(NC(=O)c3ccco3)cc2)cc1	-123*
Brc1ccc(-c2nnc(-c3cccc(Br)c3)o2)cc1	-127*
COC(=O)c1ccccc1NC(=O)c1ccc2c(c1)OCCCO2	-85*
O=C(COCc1cc(-c2ccc3c(c2)OCO3)on1)N1CCCCC1	-90*
Cc1ccc(C(=O)c2cc3ccccc3o2)cc1C	-68*
Oc1[nH]c2ccccc2c1C=Nc1ccccc1	-130*
COC(=O)CCC(=O)c1oc2ccc(Br)cc2c1N	-83*
Cc1ccc(-n2ncc(Cl)c2C(=O)NC2CC2)cc1	-153*
Clc1ccccc1-c1nc2ccccc2[nH]1	-113*
Cn1c(=O)[nH]c2cc3ccccc3cc21	62
COc1cc(Cl)ccc1OCc1cc(C(=O)NC(C)Cc2cccnc2)no1 (stereo unspecified)	-97*
C/C(=N\NC(=O)c1cc(-c2ccc(C)s2)[nH]n1)c1ccco1	-168*
Cc1cccc(NS(=O)(=O)c2ccc(NC(=O)CN(c3cc([N+](=O)[O-])ccc3C)S(C)(=O)=O)cc2)c1	101
CCOc1ccc2nc(SCC(=O)NC3CC3)sc2c1	-68*
CCOC(=O)C1(Cc2cccc(OC)c2)CCCN(C(=O)CSC)C1 (stereo unspecified)	-97*
Cc1ccc(-c2nc3cc(C)ccc3o2)cc1	73

Bioassay records from PubChem.
